Among the data in PubChem BioAssay AID1159554 (Broad Institute, 2015) are activity change values, retold here.

Where “and” joins values, the source holds several entries; their conditions need not be identical. Equal values may be shown once. In all, about 94,000 compounds went through this assay and about 2,100 (2.2%) were called active. Rule as the data show it: active = activity change below about -80%; inconclusive = no clear call, values can overlap the other calls; inactive = above that. Shown is part of a subset that was picked to be rich in actives.

This assay in a line: Dd2 malaria parasite growth inhibition – SYBR Green fluorescence, single dose replicates, primary screen (AID 1159554). Conditions: P. falciparum Dd2 growth, 72 h, at 10 µM, hits give low values.
For `C[C@H](CO)N1C[C@H](C)[C@H](CN(C)Cc2ccc(C(=O)Nc3ccccc3N)cc2)Oc2c(NC(=O)Nc3ccccc3)cccc2C1=O`, the activity change was -80.2% (active).

Turning to `C[C@H](CO)N1C[C@H](C)[C@H](CN(C)C(=O)C2CCCCC2)Oc2ncc(C#CC3CC3)cc2C1=O`, the activity change is -16.5% (inactive).

On to `C[C@H](CO)N1C[C@H](C)[C@@H](CN(C)Cc2ccc3c(c2)OCO3)OCCCC[C@H](C)Oc2ccc(NC(=O)Nc3ccc(C(F)(F)F)cc3)cc2C1=O`, for which the activity change is -41.8% (inactive).

With `CCC(=O)N1CC2(C1)CN(Cc1ccccc1Cl)[C@@H](CO)c1[nH]c3cc(OC)ccc3c12`, the activity change is -91.3% (active).

Consider `O=C(Nc1ccccc1)N[C@@H]1CC[C@H](CCn2cc(-c3ccccc3F)nn2)O[C@@H]1CO`, for which the activity change is -68% (inactive).

In the case of `C[C@@H]1CCCCO[C@H](CN(C)C(=O)Nc2ccccc2)[C@H](C)CN([C@H](C)CO)C(=O)c2cc(NC(=O)Nc3ccccc3)ccc2O1`, the activity change is -88.7% (active).

As for `O=C(C[C@@H]1CC[C@@H]2[C@H](COC[C@@H](O)CN2C(=O)c2ccccc2F)O1)N1CCOCC1`, the activity change is 11.8% (inactive).

For the molecule `CC(C)(C)[S@@](=O)N1Cc2cc(C(=O)O)nc(-c3cccc(-c4cccc(F)c4)c3)c2[C@H]1CCO`, the activity change was 41.4% (inactive).

`C[C@@H]1CN([C@@H](C)CO)C(=O)c2cccc(NC(=O)c3cnccn3)c2O[C@H]1CN(C)Cc1ccc(-c2ccccc2)cc1`: the activity change was -64.1% (inactive).

`C[C@H](CO)N1C[C@H](C)[C@@H](CN(C)S(=O)(=O)c2cccc(F)c2)OCc2ccccc2-c2c(n(C)c3ccccc23)C1=O`: the activity change is -87.4% (active).

Consider `CNC(=O)C[C@H]1CC[C@H]2[C@H](COc3ccc(NC(=O)c4cccc(F)c4)cc3C(=O)N2C)O1`, for which the activity change was 1.45% (inactive) and 0.97% (inactive).

For the molecule `COc1ccccc1CNC(=O)C[C@H]1CC[C@@H]2[C@H](COC[C@H](O)CN2Cc2ccccc2)O1`, the activity change was 6.62% (inactive).

Turning to `O=C(N[C@@H]1C=C[C@@H](CC(=O)N2CCOCC2)O[C@H]1CO)c1ccccn1`, the activity change was 35.5% (inactive).

On to `C[C@H]1CN([C@@H](C)CO)C(=O)c2c(c3ccccc3n2C)-c2ccccc2CO[C@@H]1CN(C)Cc1ccc2c(c1)OCCN2C`, for which the activity change is -31.4% (inactive).

Regarding `Cc1nc(N2[C@H](CO)[C@H](c3ccccc3)[C@H]2CNCC2CCCCC2)sc1C`, the activity change is -96.4% (active).

As to `COc1ccc2c3c(n(C)c2c1)[C@H](CO)N(C(=O)C1CCCC1)CC31CCN(C(=O)c2ccncc2)CC1`, the activity change is -53.1% (inactive).

As to `CC(C)NC(=O)Nc1cccc2c1O[C@H](CN(C)CC1CCCCC1)[C@H](C)CN([C@H](C)CO)C2=O`, the activity change was -26.3% (inactive).

For `C[C@H](CO)N1C[C@H](C)[C@@H](CN(C)S(C)(=O)=O)OCCCC[C@H](C)Oc2ccc(NC(=O)Nc3cccc4ccccc34)cc2C1=O`, the activity change was 11.4% (inactive).

As for `C[C@@H]1CN([C@H](C)CO)C(=O)c2cccc(NC(=O)c3cnccn3)c2O[C@@H]1CN(C)Cc1ccc(C(=O)Nc2ccccc2N)cc1`, the activity change was -88.3% (active).

Turning to `Cc1ccc(S(=O)(=O)Nc2ccc3c(c2)C(=O)N([C@H](C)CO)C[C@H](C)[C@@H](CN(C)Cc2ccccc2)OCCCC[C@H](C)O3)cc1`, the activity change was 30% (inactive).

As to `C[C@@H]1CN([C@@H](C)CO)C(=O)c2cccc(NC(=O)CCCCCC(=O)Nc3ccccc3N)c2O[C@H]1CN(C)C(=O)Nc1ccccc1`, the activity change is -53.7% (inactive).

Regarding `C[C@@H]1CCCCO[C@@H](CN(C)C(=O)NC2CCCCC2)[C@H](C)CN([C@@H](C)CO)C(=O)c2cc(NC(=O)Nc3ccc(F)cc3)ccc2O1`, the activity change was 7.58% (inactive).

Take `C[C@@H]1CN([C@@H](C)CO)C(=O)c2cccc(NC(=O)Nc3cccc4ccccc34)c2O[C@H]1CN(C)S(=O)(=O)c1ccccc1`: the activity change was -19.1% (inactive).

With `CNC[C@@H]1Oc2cc(C#Cc3ccc(F)cc3)ccc2S(=O)(=O)N([C@@H](C)CO)C[C@H]1C`, the activity change was -62.7% (inactive).

As to `C[C@H](CO)N1C[C@H](C)[C@@H](CN(C)Cc2ccc(C(=O)Nc3ccccc3N)cc2)Oc2c(NC(=O)C3CC3)cccc2C1=O`, the activity change was -57.7% (inactive).

Turning to `C[C@H](CO)N1C[C@H](C)[C@H](CN(C)CC2CCCCC2)Oc2ccc(NC(=O)CCCCCC(=O)Nc3ccccc3N)cc2CC1=O`, the activity change is -32.3% (inactive).

Regarding `C[C@@H]1CCCCO[C@H](CN(C)S(C)(=O)=O)[C@@H](C)CN([C@H](C)CO)C(=O)c2cc(NC(=O)Nc3ccc4c(c3)OCO4)ccc2O1`, the activity change was 25.2% (inactive).

As for `C[C@@H](C(=O)N(C)C[C@H]1OCc2ccccc2-c2c(n(C)c3ccccc23)C(=O)N([C@@H](C)CO)C[C@@H]1C)c1ccccc1`, the activity change is -70% (inactive).

As to `C[C@@H]1CN([C@@H](C)CO)C(=O)c2cccc(NC(=O)CCCCCC(=O)Nc3ccccc3N)c2O[C@H]1CN(C)C(=O)Nc1cccc2ccccc12`, the activity change is -86.4% (active).

As for `C[C@@H]1CN([C@H](C)CO)C(=O)Cc2cc(NC(=O)Nc3ccccc3)ccc2O[C@@H]1CN(C)Cc1ccc(C(F)(F)F)cc1`, the activity change was 2.2% (inactive).

Consider `CC(C)NC(=O)Nc1ccc2c(c1)C(=O)N([C@H](C)CO)C[C@H](C)[C@@H](CN(C)CC1CCCCC1)OCCCC[C@@H](C)O2`, for which the activity change is -13.3% (inactive).

`Cc1ccccc1S(=O)(=O)N1CC(=O)N2[C@H](CO)[C@H](c3ccc(C#CCN(C)C)cc3)[C@H]2C1`: the activity change was -1.17% (inactive).

As for `C[C@@H]1CCCCO[C@@H](CN(C)S(=O)(=O)c2cn(C)cn2)[C@H](C)CN([C@H](C)CO)C(=O)c2cc(NS(=O)(=O)c3ccc(Cl)cc3)ccc2O1`, the activity change is -31.8% (inactive).

As for `COc1cccc(-c2ccc3n(c2=O)C[C@H]2[C@H](CO)[C@@H](C(=O)NC4CCCC4)[C@@H]3N2C)c1`, the activity change was 2.57% (inactive).

`COc1ccc(NC(=O)Nc2ccc3c(c2)C(=O)N([C@H](C)CO)C[C@@H](C)[C@H](CN(C)C(=O)Nc2ccc(C(F)(F)F)cc2)OCCCC[C@@H](C)O3)cc1`: the activity change was -69% (inactive).

Turning to `COc1ccc2c3c([nH]c2c1)[C@@H](CO)N(Cc1cccc(F)c1)CC31CN(CC2CC2)C1`, the activity change was -82.5% (active).

For `CO[C@@H]1CN(C)C(=O)c2ccc(NS(C)(=O)=O)cc2OC[C@@H](C)N(C(=O)CC2CC2)C[C@@H]1C`, the activity change was 16.2% (inactive).

Turning to `C[C@H]1CN([C@@H](C)CO)C(=O)c2c(c3ccccc3n2C)-c2ccccc2CO[C@@H]1CN(C)C(=O)Nc1ccnc(N2CCOCC2)c1`, the activity change is -58.1% (inactive).

Consider `C[C@@H]1CN([C@@H](C)CO)S(=O)(=O)c2ccc(/C=C/c3ccccc3)cc2O[C@H]1CN(C)Cc1cccnc1`, for which the activity change was -90.5% (active).

As for `COc1ccc2c3c(n(C)c2c1)[C@@H](CO)NCC31CN(S(=O)(=O)c2cccc(C)c2)C1`, the activity change is -18.8% (inactive).

Consider `Cc1noc(C)c1NC(=O)N(C)C[C@@H]1Oc2c(NC(=O)CCCCCC(=O)Nc3ccccc3N)cccc2C(=O)N([C@H](C)CO)C[C@@H]1C`, for which the activity change is 20.3% (inactive).

Regarding `Cc1noc(C)c1S(=O)(=O)Nc1ccc2c(c1)C(=O)N([C@@H](C)CO)C[C@@H](C)[C@H](CN(C)C(=O)Nc1cccc3ccccc13)O2`, the activity change was 16.8% (inactive).

Regarding `C[C@H]1CN([C@@H](C)CO)S(=O)(=O)c2ccc(C#CCN(C)C)cc2O[C@H]1CN(C)C(=O)c1ccccc1F`, the activity change was -28.9% (inactive).

With `COCC(=O)Nc1ccc2c(c1)C(=O)N(C)[C@H]1CC[C@@H](CC(=O)NCc3cccc(F)c3)O[C@H]1CO2`, the activity change was -2.71% (inactive).

For the molecule `C[C@H](CO)N1C[C@H](C)[C@@H](CN(C)CC2CC2)OCCCC[C@H](C)Oc2ccc(NC(=O)Nc3ccccc3)cc2C1=O`, the activity change was 3.68% (inactive).

For the molecule `COc1ccccc1-c1ccc2c(c1)O[C@H](CN(C)S(=O)(=O)c1ccc(C)cc1)[C@@H](C)CN([C@H](C)CO)S2(=O)=O`, the activity change was -80.6% (active).

Consider `C[C@@H]1CN([C@@H](C)CO)S(=O)(=O)c2ccc(-c3cccc(C#N)c3)cc2O[C@@H]1CN(C)Cc1cccc(F)c1`, for which the activity change is -39.8% (inactive).

For `COCC(=O)Nc1ccc2c(c1)C(=O)N(C)C[C@@H](OC)[C@@H](C)CN(C(=O)Cc1ccccn1)[C@@H](C)CO2`, the activity change is -33.6% (inactive).

As for `O=C(C[C@@H]1CC[C@@H](NS(=O)(=O)c2ccc(F)cc2)[C@@H](CO)O1)NCCc1ccncc1`, the activity change is 23.4% (inactive).

For `CNC[C@H]1Oc2cc(C#Cc3ccccn3)ccc2S(=O)(=O)N([C@H](C)CO)C[C@@H]1C`, the activity change was -6.84% (inactive).

Regarding `C[C@@H]1CCCCO[C@@H](CN(C)S(=O)(=O)c2ccc(Cl)cc2)[C@H](C)CN([C@@H](C)CO)C(=O)c2cc(NC(=O)Cc3ccccc3)ccc2O1`, the activity change was -69% (inactive).

Regarding `CCCNC(=O)N1CC2(CN(C(=O)C3CCCCC3)C2)c2c([nH]c3cc(OC)ccc23)[C@@H]1CO`, the activity change was -5.82% (inactive).

As for `C[C@@H]1CN([C@H](C)CO)C(=O)c2cc(NC(=O)Nc3ccc(F)cc3)ccc2O[C@@H](C)CCCCO[C@H]1CN(C)Cc1ccc(Cl)c(Cl)c1`, the activity change was -77.2% (inactive).

For the molecule `C[C@H]1CN([C@@H](C)CO)C(=O)c2cc(-c3ccncc3)cnc2O[C@@H]1CN(C)C(=O)C1CCCCC1`, the activity change was -1.12% (inactive).

For `O=C(C1CCC1)N1CC[C@@H]2[C@H]1c1cc(C#Cc3ccc(F)cc3)ccc1N[C@@H]2CO`, the activity change is -70.8% (inactive).

Take `O=C(c1ccccc1)N1CC(=O)N2[C@@H](CO)[C@H](c3ccc(C#CC4CC4)cc3)[C@@H]2C1`: the activity change was 16.5% (inactive).

With `COc1ccc2c3c(n(C)c2c1)[C@@H](CO)N(CC1CC1)CC31CN(C(=O)c2cccc(F)c2)C1`, the activity change is -33.2% (inactive).

Turning to `C[C@@H]1CN([C@@H](C)CO)C(=O)c2cc(NC(=O)CCCN(C)C)ccc2O[C@@H](C)CCCCO[C@H]1CN(C)C(=O)Nc1cccc2ccccc12`, the activity change is -85.2% (active).

For `CC(C)NC(=O)N(C)C[C@H]1Oc2cc(-c3cncnc3)ccc2S(=O)(=O)N([C@@H](C)CO)C[C@H]1C`, the activity change was -83.1% (active).

Regarding `C[C@@H]1CN([C@@H](C)CO)S(=O)(=O)c2ccc(/C=C/c3ccccc3)cc2O[C@H]1CN(C)Cc1ccccc1`, the activity change was -58.4% (inactive).

Consider `C[C@H]1CN([C@@H](C)CO)S(=O)(=O)c2ccc(C#Cc3ccccc3)cc2O[C@@H]1CN(C)C(=O)C1CC1`, for which the activity change was -86.3% (active).

For the molecule `CC(C)NC(=O)N[C@H]1CC[C@H](CC(=O)N2CCCCC2)O[C@@H]1CO`, the activity change is 36.7% (inactive).

Consider `CCNC(=O)C[C@@H]1C=C[C@@H](NC(=O)C2CCOCC2)[C@@H](CO)O1`, for which the activity change was 2.77% (inactive).
